Numbering of substitutions follows the chain as printed.
These sequences were tested against T1, SALL4 ZFC4 WT (HT-SELEX) (Mus musculus, UniProt Q8BX22 870-940) (assay: HT-SELEX; high values mean tight binding). Conditions: protein: recombinant; vector His6-GST; dsDNA, one strand shown.
T1 sequence: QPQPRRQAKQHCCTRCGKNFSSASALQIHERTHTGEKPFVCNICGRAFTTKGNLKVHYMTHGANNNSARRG
Procedure, shortened: (§1)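 Binding signal is expressed as fold change in each canonical k-mer's read fraction over the initial random library. To obtain it, 1 µg of purified recombinant mouse SALL4 zinc finger cluster 4 (residues 870–940) was incubated for 10 min at room temperature with library DNA (1.5 µg first cycle, 200 ng later cycles) in 100 µl of 10 mM Tris–HCl pH 7.5, 50 mM NaCl, poly(dI-dC) and DTT. Ni2+ bead-captured complexes went through washing, PCR amplification and reselection for up to 6 cycles, in triplicate, before MiSeq sequencing and scanning for 6-mers.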

Sequence	binding signal [fold-change vs cycle 0]
TCAACA	1.19 ± 0.0385
CATATA	2.3 ± 0.215
TCTGAA	1.3 ± 0.0929
AGGAGC	0.374 ± 0.0206
AGCTAG	0.723 ± 0.0356
CAATGG	0.767 ± 0.067
ACATTA	2.1 ± 0.0777
TGGGAA	0.795 ± 0.0577
CTCGTC	0.385 ± 0.0153
ACTTTC	1.28 ± 0.0405
CGTTTC	0.628 ± 0.029
AGTCGA	0.617 ± 0.0356
AAGAAT	2.15 ± 0.0737
CGGAAA	0.548 ± 0.0301
ATGATA	2.72 ± 0.227
CAGGAG	0.48 ± 0.0178
ACACTA	1.26 ± 0.0187
AAACCC	0.691 ± 0.0592
ACGTAT	1.2 ± 0.0268
AGGATC	0.876 ± 0.0353

Sequence	binding signal [fold-change vs cycle 0]
AGGGGG	0.323 ± 0.0254
ATTGGA	1.3 ± 0.0815
GATATA	2.54 ± 0.207
CGTCTA	0.63 ± 0.0233
GATAGC	0.692 ± 0.0348
CACTGA	0.799 ± 0.0339
ATCCCC	0.549 ± 0.0564
CGAGTC	0.379 ± 0.0123
ATCGTA	1.24 ± 0.0384
ACGATC	0.662 ± 0.038
CACTTC	0.777 ± 0.0329
ATGTCA	1.23 ± 0.0617
CTCACA	0.786 ± 0.0522
CCATCA	0.823 ± 0.0184
AGTTAA	1.95 ± 0.0954
CAGGAA	0.785 ± 0.0392
GTGAAC	0.832 ± 0.046
CATTGA	1.25 ± 0.0236
CGGTGA	0.364 ± 0.0107
CTTTTC	1.14 ± 0.0195

Each sequence was assayed against T2, SALL4 ZFC4 R900W (HT-SELEX) (Mus musculus, UniProt Q8BX22 870-940, R900W) (assay: HT-SELEX; high values mean tight binding). Conditions: protein: recombinant; vector His6-GST; dsDNA, one strand shown.
T2 sequence: T1 sequence with R31W
Procedure, shortened: as §1

Sequence	binding signal [fold-change vs cycle 0]
TCAACA	1.35 ± 0.0647
CATATA	1.91 ± 0.115
TCTGAA	1.43 ± 0.078
AGGAGC	0.46 ± 0.0185
AGCTAG	0.815 ± 0.0265
CAATGG	0.849 ± 0.0267
ACATTA	2.03 ± 0.0851
TGGGAA	0.859 ± 0.0429
CTCGTC	0.487 ± 0.019
ACTTTC	1.42 ± 0.0806
CGTTTC	0.738 ± 0.0101
AGTCGA	0.697 ± 0.0314
AAGAAT	2.2 ± 0.103
CGGAAA	0.591 ± 0.00691
ATGATA	2.14 ± 0.0867
CAGGAG	0.596 ± 0.041
ACACTA	1.3934 ± 0.0013
AAACCC	0.77 ± 0.0294
ACGTAT	1.28 ± 0.0492
AGGATC	1.01 ± 0.0497

Sequence	binding signal [fold-change vs cycle 0]
AGGGGG	0.375 ± 0.0258
ATTGGA	1.36 ± 0.0818
GATATA	1.98 ± 0.124
CGTCTA	0.702 ± 0.0194
GATAGC	0.798 ± 0.0237
CACTGA	0.912 ± 0.0516
ATCCCC	0.604 ± 0.0359
CGAGTC	0.4362 ± 0.00406
ATCGTA	1.28 ± 0.0284
ACGATC	0.773 ± 0.0211
CACTTC	0.925 ± 0.0515
ATGTCA	1.34 ± 0.0399
CTCACA	0.895 ± 0.0341
CCATCA	0.957 ± 0.0265
AGTTAA	2.13 ± 0.114
CAGGAA	0.921 ± 0.0224
GTGAAC	0.941 ± 0.022
CATTGA	1.39 ± 0.0271
CGGTGA	0.421 ± 0.0161
CTTTTC	1.29 ± 0.0412

The sequences below were run against T3, SALL4 ZFC4 G921D (HT-SELEX) (Mus musculus, UniProt Q8BX22 870-940, G921D) (assay: HT-SELEX; high values mean tight binding). Conditions: protein: recombinant; vector His6-GST; dsDNA, one strand shown.
T3 sequence: T1 sequence with G52D
Procedure, shortened: as §1

Sequence	binding signal [fold-change vs cycle 0]
TCAACA	1.3 ± 0.0976
CATATA	1.71 ± 0.163
TCTGAA	1.37 ± 0.111
AGGAGC	0.595 ± 0.0548
AGCTAG	0.874 ± 0.021
CAATGG	0.923 ± 0.0362
ACATTA	1.81 ± 0.142
TGGGAA	0.877 ± 0.0259
CTCGTC	0.571 ± 0.0514
ACTTTC	1.37 ± 0.0709
CGTTTC	0.794 ± 0.021
AGTCGA	0.807 ± 0.0559
AAGAAT	1.91 ± 0.167
CGGAAA	0.694 ± 0.0765
ATGATA	1.86 ± 0.153
CAGGAG	0.676 ± 0.0293
ACACTA	1.36 ± 0.0513
AAACCC	0.845 ± 0.0633
ACGTAT	1.23 ± 0.0551
AGGATC	1.07 ± 0.0215

Sequence	binding signal [fold-change vs cycle 0]
AGGGGG	0.443 ± 0.0497
ATTGGA	1.33 ± 0.0804
GATATA	1.77 ± 0.173
CGTCTA	0.79 ± 0.0202
GATAGC	0.8754 ± 0.00393
CACTGA	0.949 ± 0.00436
ATCCCC	0.664 ± 0.0449
CGAGTC	0.578 ± 0.0547
ATCGTA	1.29 ± 0.0379
ACGATC	0.907 ± 0.0183
CACTTC	0.946 ± 0.0498
ATGTCA	1.32 ± 0.0617
CTCACA	0.9459 ± 0.00888
CCATCA	0.949 ± 0.0116
AGTTAA	1.84 ± 0.201
CAGGAA	0.918 ± 0.0252
GTGAAC	1.01 ± 0.0456
CATTGA	1.35 ± 0.0347
CGGTGA	0.548 ± 0.0673
CTTTTC	1.218 ± 0.00999

Source: article PMC9838217, “Structure of SALL4 zinc finger domain reveals link between AT-rich DNA binding and Okihiro syndrome”
